# Assay outcomes (PubChem)
# hgDAF12 agonist = hgDAF-12 agonism, primary luciferase screen; HEK293 GAL4-hgDAF12 UAS-luciferase reporter, agonist luminescence; normalized to butyrate control; activation, % at 6.8 µM; 370,000 compounds, 1.8% hits; AID 687014;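 active = activation above a cutoff set at the mean of all screened compounds plus 3 SD, cut at about 10% in these data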;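 also: 0% = DMSO wells and 100% = sodium butyrate wells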
# ssDAF12 agonist = activates DAF-12 receptor from parasite S. stercoralis | activation, % at 6.8 µM | HEK293 ssDAF-12/GRIP1 lit1-tk-luc reporter, luminescence; % of 3 µM dafachronic acid response | AID 652126 | 370,000 compounds, 1% hits;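 active = activation above the mean over all tested compounds plus 3 SD, cut at about 0.9% in these data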;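 also: 0% = DMSO-only wells and 100% = 3 µM delta7-dafachronic acid wells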
# DAX1 inh-1 = DAX1 (NR0B1) inhibition, primary screen | HEK293T StAR-luciferase reporter, SF-1/DAX-1 repression relief | inhibition, % at 6.8 µM | 370,000 compounds, 1.1% hits;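 active = inhibition above the mean over all tested compounds plus 3 SD, cut at about 3.6% in these data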;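 also: 0% = DAX-1 cells with DMSO and 100% = cells lacking DAX-1 with DMSO; higher inhibition means more luminescence from relief of DAX-1 repression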
# hcDAF12 agonist = H. contortus DAF-12 activation, primary screen. HEK293 hcDAF-12 lit1-tk-luc reporter, luminescence; 0% DMSO, 100% Δ7-dafachronic acid. activation, % at 6.8 µM. 370,000 compounds, 1.4% hits;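 active = activation above the mean of all tested compounds plus 3 SD, cut at about 5.5% in these data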;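 also: 100% = response to 3 µM Δ7-dafachronic acid high control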
# DAX1 inh-2 = inhibits human nuclear receptor DAX1 | 340,000 compounds, 0.99% hits | HEK293 Gal4-DAX1 luciferase reporter, luminescence | AID 504766 | inhibition, % at 6.75 µM | P51843;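 active = inhibition above the mean over all tested compounds plus 3 SD, cut at about 4.2% in these data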;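 also: 0% = DAX1-transfected cells with DMSO and 100% = empty-vector control cells with DMSO; inhibition shows as a rise in luminescence from relieved DAX1 repression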
# Target sequence (P51843 207-470 limits assumed): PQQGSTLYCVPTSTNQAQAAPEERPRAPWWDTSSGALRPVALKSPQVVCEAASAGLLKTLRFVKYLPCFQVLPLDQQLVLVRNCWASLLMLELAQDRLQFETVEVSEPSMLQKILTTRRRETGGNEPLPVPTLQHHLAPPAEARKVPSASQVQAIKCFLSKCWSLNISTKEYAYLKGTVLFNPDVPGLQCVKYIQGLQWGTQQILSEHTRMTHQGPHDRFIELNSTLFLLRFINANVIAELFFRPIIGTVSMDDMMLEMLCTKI
# SMARCA2 activ = activators of SMARCA2 function | 370,000 compounds, 1% hits | AID 652017 | MG213 cells, MMTV-luciferase reporter, dexamethasone, overnight | activation, % at 9.1 µM; in the data active = activation above about 7.8%;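 also: 0% = vehicle wells and 100% = reference activator wells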
# * = called active by the depositor; nt = no result given. Rows were chosen to be rich in hits. Some 4.8% of all compounds tested hit in one or more screens of this group.
SMILES,hgDAF12 agonist,ssDAF12 agonist,DAX1 inh-1,hcDAF12 agonist,DAX1 inh-2,SMARCA2 activ
C/C(=N\Nc1nc2ccccc2[nH]1)c1ccc(N2CCOCC2)cc1,8,0,3.9*,3,0,2
CC(C)C(=O)NC(c1cccs1)c1cc([N+](=O)[O-])c2cccnc2c1O (centres undefined),nt,nt,nt,nt,0,nt
O=C(O)c1ccc2c(=O)n3c(nc2c1)/C(=C/c1ccccc1OC(F)F)CC3,-1,-1,0,-3,2,0
Cc1cc(C)n(CC(=O)NNC(=O)CCCOc2ccc(Cl)c(C)c2)n1,0,-1,-1,3,0,0
Cc1ccc(O)c(/C=N/NC(=O)c2[nH]ncc2Br)c1,2,-1,0,6.2*,2,4
CCOC(=O)c1c(N)sc(C(=O)OCCOC)c1C,6,-1,0,0,1,0
Cc1cccnc1NC(=O)C(C)N1C(=O)c2ccccc2C1=O (centres undefined),1,-1,0,0,7.5*,-3
O=P(O)(O)c1ccccc1OCCOCCOCCOCCOc1ccccc1P(=O)(O)O,7,0,3,4,4.4*,4
CCCN(CC(=O)Nc1ccc(F)c(F)c1F)C(=O)c1ccc(=O)n(Cc2ccccc2)n1,2,-1,0,2,0,-2
CCc1c(C)sc(NC(=O)CN2CCN(C(=O)c3ccco3)CC2)c1C(=O)OC,1,-1,-4,-4,-1,3
O=C(Nc1cccnc1)Nc1cccc([N+](=O)[O-])c1,2,-1,0,6.5*,1,-1
Cc1nc2ccc(NC(=O)c3ccc(Cl)s3)cc2s1,9,0,4.1*,0,4.9*,5
C/C(CC(=O)Nc1ccc(Cl)c(Cl)c1)=N\NC(N)=S,-1,-1,-2,0,-1,-5
Cc1c(C(=O)NNC(=O)c2ccccc2O)oc2ccccc12,7,1,2,5.8*,-1,-2
Cc1ncsc1C(=O)Nc1nc2c(s1)CCCC2,13*,0,3,3,2,2
Cc1cc(C)cc(C(=O)N2CC(=O)Nc3ccccc32)c1,-3,-1,3,0,1,-2
COC(=O)C(C)Oc1ccc2cc(-c3ccccc3)c(=O)oc2c1 (centres undefined),0,-1,0,1,0,-1
Cc1ccc(-c2cnn(-c3ccccc3)c2N)cc1,16*,0,3,5,0,4
Cc1ccc(C(=O)Nc2ccccc2OC(F)F)cc1,11*,-1,-1,0,-1,0
CN=C1S/C(=C\c2cc(C)n(-c3ccccc3F)c2C)C(=O)N1C,-6,-3,-2,-3,1,-5
COc1cc(OC)c(C2C(C(=O)O)c3ccccc3C(=O)N2C)cc1OC (centres undefined),1,-1,0,-1,0,0
C(=N\NC(=Nc1ccccc1)c1ccccn1)/c1ccccn1,3,-1,1,1,1,1
CC(C)(C)NC(=O)C1Cc2ccccc2CN1 (centres undefined),0,-1,1,0,7.3*,-1
O=C(NCc1ccccc1)C(c1cc2ccccc2o1)n1c(=O)c(-c2ccccc2)nc2ccccc21 (centres undefined),5,1,3.8*,4,nt,2
COc1ccc(/C=N/NC(=O)c2cnccn2)c(OC)c1OC,-2,-2,0,-1,2,7
SMILES,hgDAF12 agonist,ssDAF12 agonist,DAX1 inh-1,hcDAF12 agonist,DAX1 inh-2,SMARCA2 activ
COc1cccc(=O)c2c(C)n(CC(=O)c3ccccc3)c(C)c12,-1,1.5*,0,1,-1,-5
Cc1c(C)c2ccc(OCC(=O)N[C@@H](Cc3c[nH]c4ccccc34)C(=O)O)cc2oc1=O,0,1,1,2,6.6*,0
CCOC(=O)/C=C(\C)Sc1cc(O)c2ccccc2c1O,-4,1,-1,5.8*,-3,-7
O=c1c2c(nc3n1CCCCC3)sc1c(O)c(Br)ccc12,6,0,4.4*,4,2,3
O=C(O)COc1ccc2c(c1)O/C(=C\c1cccs1)C2=O,3,0,0,0,0,-2
CCOC(=O)C1(CC2CCCCO2)CCN(Cc2nccn2-c2ccc(OC)cc2)CC1 (centres undefined),1,0,0,-2,-1,1
O=C(Nc1ccc(F)cc1)c1cccnn1,2,-1,0,2,0,-2
CCOC(=O)c1c(-c2ccccc2)csc1NC(=O)CCN1CCOCC1,-3,-2,0,-2,-1,4
CCCOc1ccc(NC(=O)C2CC(=O)N/C(=N/N=C(C)/C=C/c3ccc(N(C)C)cc3)S2)cc1 (centres undefined),6,-1,0,1,-1,9.3*
COc1ccc2c3n([n+]([O-])c2c1)CCN=C3c1ccc(C)cc1,3,1.1*,0,5.6*,1,6
O=[N+]([O-])c1cc(C=Nc2ccc3ccccc3c2)ccc1Br,5,1.2*,1,2,1,4
O=C(Cc1csc(Nc2nc(=S)[nH]c3ccccc23)n1)NCc1ccccc1Cl,7,1.2*,-1,5.9*,0,2
Cc1cccc(NC(=O)c2cccnc2)c1,2,-1,0,-2,2,7.8*
O=C(Nc1ccccc1F)c1ccc2nc(N3C(=O)CCC3=O)sc2c1,3,-1,2,1,7.1*,8
O=C(CN1C(=O)C(=O)N(C2CCCC2)C1=O)NCCc1ccc(F)cc1,0,-1,-1,0,-1,-1
CCOc1ccc2nc(NC(=O)c3ccccn3)sc2c1,-6,-1,-2,2,-4,-6
O=C(/C=C\c1ccccc1[N+](=O)[O-])Nc1ccccc1,11*,0,1,4,3,2
COc1cc(-c2nc(Cc3ccccc3Cl)no2)cc(OC)c1OC,-1,0,-1,-1,0,-5
CCOc1ccc(/C=C/C2=NNC(=O)CC2)cc1,11*,-2,1,2,1,-1
COc1ccc(OCCOc2ccccc2[N+](=O)[O-])cc1,8,1.2*,2,1,1,3
COc1nonc1NCn1nc(C)cc1C,0,-1,0,0,1,-4
